Measurements taken from PubChem BioAssay AID602229 (The Scripps Research Institute Molecular Screening Center, 2012).
Among all 360,000 compounds or so, about 1,300 (0.36%) were called active.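 How the source made its calls: active means inhibition above the mean of all tested compounds plus 3 SD (cut at about 70% in these data); inactive means the rest.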 Many of the other results were omitted from the sample, so actives are more common in it than they were.

These compounds were tested against Photoreceptor-specific nuclear receptor (Homo sapiens) (UniProt Q9Y5X4) (assay: NCOR release from NR2E3 in cells – cell-based, luminescence, CHO-S, Gal4-NCOR/VP16-NR2E3, primary screen (AID 602229;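 further: 0% = DMSO with NR2E3 transfected cells and 100% = cells lacking NR2E3 construct; higher means lower luciferase signal from less NR2E3 corepressor binding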)). Conditions: CHO-S Gal4-NCOR/VP16-NR2E3 two-hybrid, luciferase; at 3.98 µM; hits give high values.
Sequence of Photoreceptor-specific nuclear receptor (Homo sapiens) (Q9Y5X4 whole entry, looked up, the tested form may be a part): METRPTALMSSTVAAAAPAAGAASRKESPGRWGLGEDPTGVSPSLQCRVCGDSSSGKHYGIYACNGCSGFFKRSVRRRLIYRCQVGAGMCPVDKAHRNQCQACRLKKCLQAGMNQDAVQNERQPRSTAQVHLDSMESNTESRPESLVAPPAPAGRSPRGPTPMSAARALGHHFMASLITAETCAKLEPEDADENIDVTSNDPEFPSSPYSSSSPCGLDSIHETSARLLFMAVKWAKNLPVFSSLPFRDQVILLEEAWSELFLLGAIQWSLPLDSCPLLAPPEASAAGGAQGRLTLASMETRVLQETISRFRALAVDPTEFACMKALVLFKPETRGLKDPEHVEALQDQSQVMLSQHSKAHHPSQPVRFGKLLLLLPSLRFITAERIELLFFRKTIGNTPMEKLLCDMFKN

Row | Structure (SMILES) | inhibition of corepressor binding
1 | CN(CCc1cnn(C)c1)Cc1cn(C)nc1-c1ccccc1F | -12.1% (inactive)
2 | COc1cccc(N2CCN(C(=O)C3CCCN(S(=O)(=O)c4cnc[nH]4)C3)CC2)c1 (stereo not given) | -11% (inactive)
3 | O=C1CC(=O)Nc2cc(S(=O)(=O)N3CCN(c4cccc(C(F)(F)F)c4)CC3)ccc2N1 | -3.07% (inactive)
4 | CCN(CC)C(=O)C1=C(C)N(Cc2ccc(C(C)(C)C)cc2)C(=O)C(CC(=O)NCc2cccc3ccccc23)C1 (stereo not given) | 20.9% (inactive)
5 | Cc1ccc(OCc2nnc(SC3CCc4ccccc4C3=O)n2C)cc1 (stereo not given) | -9.34% (inactive)
6 | O=C1C=C(c2cc(C(F)(F)F)cc(C(F)(F)F)c2)C[C@@H](c2ccc3c(c2)OCO3)C1 | -2.34% (inactive)
7 | Cc1ccc([N+](=O)[O-])cc1S(=O)(=O)N1CCCN(C)CC1 | -11.3% (inactive)
8 | CC(C(=O)N1CCOCC1)N1c2cccc3cccc(c23)S1(=O)=O (stereo not given) | -0.03% (inactive)
9 | CCOC(=O)N1CCN(C(=O)c2ccc(S(=O)(=O)Nc3cccc(C(F)(F)F)c3)cc2)CC1 | 78.3% (active)
10 | CCCCN1C[C@H](c2ccc(Br)cc2)[C@@H](CC(=O)Nc2ccc(Br)cc2)C1=O | -20.7% (inactive)
11 | CS(=O)(=O)c1ccc2nnn(OCC(=O)Nc3cccc(C#N)c3)c2c1 | -3.52% (inactive)
12 | COc1cccc(CNc2nc(NCc3cccs3)nc3ccsc23)c1 | 88.5% (active)
13 | Nc1[nH]c(C(=O)c2ccccc2)c(-c2ccncc2)c1C(=O)NCc1cccc2ccccc12 | 3.22% (inactive)
14 | CCN1/C(=C\c2ccc3ccccc3[n+]2CC)Sc2cc(C)ccc21 | 89.4% (active)
15 | CCCOC(=O)c1[nH]c2c(c1C)C(=O)CC(c1cccs1)C2 (stereo not given) | 2.46% (inactive)
16 | CCCCC[C@@H]1C=C(C(=O)O)[C@H](c2ccc(C#N)cc2)N1S(=O)(=O)c1ccc(C)cc1 | -8.3% (inactive)
17 | CCn1c(/C=C/c2ccc([N+](=O)[O-])o2)nc2ccccc2c1=O | 9.98% (inactive)
18 | C/C(=C/C(=O)N1CCN(C)CC1)C(=O)O | -1.95% (inactive)
19 | Cc1ccc(NC(=O)CN(C)CC(=O)Nc2cccc(F)c2)cc1[N+](=O)[O-] | 84.2% (active)
20 | O=C(CN1CCC(NC(=O)C2CC2)CC1)Nc1ccccc1[N+](=O)[O-] | -17.5% (inactive)
21 | CC(C)OCCCNc1ncnc2c1[nH]c1ccc(F)cc12 | 75.6% (active)
22 | Oc1ccc(Br)cc1/C=N/Nc1ccccn1 | 87.1% (active)
23 | Cc1nnc(SCC(=O)Nc2ncc3c(n2)CC(C)(C)CC3=O)s1 | -5.27% (inactive)

Row | Structure (SMILES) | inhibition of corepressor binding
24 | Cc1ccc(NC(=O)C(C)OC(=O)Cc2c[nH]c3ccccc23)cc1S(=O)(=O)N1CCOCC1 (stereo not given) | 20.8% (inactive)
25 | Cc1ccc(C)c(S(=O)(=O)N2CCN(c3ncnc4sccc34)CC2)c1 | 85.8% (active)
26 | COC(=O)[C@]12CCCCC=C1N(Cc1ccco1)C(=O)[C@H](CC(=O)NCCCCc1ccccc1)C2 | -23.9% (inactive)
27 | CCOc1ccc(S(=O)(=O)N2CCCCCC2)c2ccccc12 | 75.7% (active)
28 | O=C(CC(O)(C(F)(F)F)C(F)(F)F)Nc1ccc(Cl)c(Cl)c1 | 107% (active)
29 | O=C(CCC1CCCC1)N=C1SC2CS(=O)(=O)CC2N1Cc1ccccc1 (stereo not given) | -16.6% (inactive)
30 | COc1ccc(S(=O)(=O)N2CCN(C(C)C(=O)Nc3ccc(C(C)C)cc3)CC2)cc1 (stereo not given) | 94.6% (active)
31 | CCN(CC)C(=O)CSc1nnc(CNc2ccc(F)cc2)n1Cc1ccco1 | -4.24% (inactive)
32 | Cc1sc2ncnc(SCC(=O)NC3CCS(=O)(=O)C3)c2c1C (stereo not given) | 11.1% (inactive)
33 | O=C(CN(CC1CCCO1)C(=O)CNS(=O)(=O)c1ccccc1)NCc1ccccc1 (stereo not given) | -7.79% (inactive)
34 | Cc1ccc(S(=O)(=O)N2CCC3(CC2)OCCO3)c(C)c1 | -34.4% (inactive)
35 | COc1cccc(CNC(C)C(=O)Nc2ccc(S(=O)(=O)N3CCCC3)cc2)c1 (stereo not given) | 3.95% (inactive)
36 | COc1cccc(NS(=O)(=O)c2ccc(-c3coc(C)n3)cc2)c1 | 50.6% (inactive)
37 | O=C(c1cc(COc2c(F)cccc2F)on1)N1CCSCC1 | -9.64% (inactive)
38 | C[C@H](CO)N1C[C@H](C)[C@H](CN(C)CC2CC2)Oc2ccc(NC(=O)CCN3CCOCC3)cc2C1=O | -4.02% (inactive)
39 | COCCNc1nc(-n2nc(C)cc2C)nc2sc3c(c12)CCCC3 | 91.3% (active)
40 | Cc1nc2c(-c3ccccc3)c(C)[nH]n2c(=O)c1Cl | 9.97% (inactive)
41 | O=C1CSC(c2cccc(F)c2)N1c1ccccc1F (stereo not given) | -28.1% (inactive)
42 | CC(=O)Nc1ccc(S(=O)(=O)NNC(=O)CCc2ccccc2)cc1 | -9.18% (inactive)
43 | Cn1nccc1C(=O)NC1CCCc2c1cnn2-c1ccccc1F (stereo not given) | 105% (active)
44 | O=C(Cc1ccc(S(=O)(=O)N2CCOCC2)s1)N1CCN(c2ccc(C(F)(F)F)cc2[N+](=O)[O-])CC1 | 27.1% (inactive)
45 | CCC1CCCCN1C(=O)CSc1nc(C)cc(C)n1 (stereo not given) | 7.45% (inactive)
46 | Cc1ccc(F)cc1NC(=O)Cc1nn(C)c(=O)c2ccccc12 | 96.1% (active)

Row | Structure (SMILES) | inhibition of corepressor binding
47 | COc1ccc(NS(=O)(=O)c2ccc(Oc3c(C#N)cccc3C#N)cc2)cc1 | 86.5% (active)
48 | O=C(Nc1nnc(-c2ccccc2)o1)c1cc(-c2cccs2)nc2ccccc12 | 88.7% (active)
49 | Cc1[nH]n(C(N)=S)c(=O)c1N=Nc1ccc(Cl)cc1Cl | -3.9% (inactive)
50 | CC(=O)N1CCN(C(=O)c2cccc(S(=O)(=O)Nc3ccc(C)cc3)c2)CC1 | -16.4% (inactive)
51 | Cc1nc(NC(=O)CCC(=O)O)sc1C(=O)N(C)C | -26.6% (inactive)
52 | CCOC(=O)C1=NNC2(c3ccc(Cl)cc3)C(=O)N(c3cc(C)cc(C)c3)C(=O)C12 (stereo not given) | 3.14% (inactive)
53 | COc1ccccc1CNc1nc(Nc2ccccc2Cl)c2sccc2n1 | 64.7% (inactive)
54 | COc1ccc(S(=O)(=O)NCCOc2ccccc2)cc1F | -29.5% (inactive)
55 | N#Cc1cccc(CSc2nnc(CCCO)n2-c2ccccc2)c1 | 1.83% (inactive)
56 | CCn1c(CNC(=O)c2cc(OC)c(OC)c(OC)c2)cc2cc(C)ccc21 | 89.3% (active)
57 | COc1cc(C(=O)NCc2ccc(-n3cccc3)cc2)cc(OC)c1OC | 11.4% (inactive)
58 | CCCCN1C(=O)CC(N2CCOCC2)C1=O (stereo not given) | -4.28% (inactive)
59 | CCOc1ccc(-c2noc(CCC(=O)NC3CCCC3)n2)cc1OC | 4.53% (inactive)
60 | Cc1ccc(CN(N=Nc2nonc2N)c2nonc2N)c(C)c1 | -19.7% (inactive)
61 | COC(=O)c1ccc2c(c1)S(=O)(=O)NC2C (stereo not given) | 1.74% (inactive)
62 | CCCCC[C@@H]1C=C(C(=O)OCC)[C@H](c2ccccc2)N1S(=O)(=O)c1ccc(C)cc1 | 16.2% (inactive)
63 | CCCCCCCCCCCCC(NC(C)=O)(C(=O)OCC)C(=O)OCC | 34.1% (inactive)
64 | CC(C)N(Cc1nnc(-c2ccc(Cl)cc2)o1)C(=O)C1=COCCO1 | -16.3% (inactive)
65 | COc1ccc(OCCNS(=O)(=O)Cc2ccccc2)cc1 | -15.6% (inactive)
66 | COc1ccc2nc(-c3ccccn3)ccc2c1 | -147% (inactive)
67 | Cc1ccc(C)c(NC(=O)CN(C)C(=O)c2ccc3ncsc3c2)c1 | -19.7% (inactive)
68 | CNC(=O)C1CCN(S(=O)(=O)c2c(C)noc2/C=C/c2cccc(C)c2)CC1 | -10.5% (inactive)
69 | COc1cc(OC)cc(C(=O)NC(=S)N2CCN(c3ccc(C(F)(F)F)cc3[N+](=O)[O-])CC2)c1 | -27.8% (inactive)

Row | Structure (SMILES) | inhibition of corepressor binding
70 | COc1ccc(CNC(=O)COC(=O)c2sccc2C)cc1OC | -4.67% (inactive)
71 | O=S1(=O)CC(N2CCSCC2)CN1Cc1cn(Cc2cccc(Cl)c2)nn1 (stereo not given) | -19.4% (inactive)
72 | O=S(=O)(Nc1ccccc1N1CCOCC1)c1ccc(Cl)s1 | -7.37% (inactive)
73 | Cc1cc(C)c(S(=O)(=O)NCC2CCC(C(=O)NCc3ccc4c(c3)OCO4)CC2)c(C)c1 (stereo not given) | -8.75% (inactive)
74 | O=C(CCc1nnc2ccc(NCCCN3CCCC3=O)nn12)NCc1ccccc1Cl | 8.39% (inactive)
75 | CCC(=O)c1ccc(OCC(O)Cn2nc(C)c(C(C)=O)c2C)cc1 (stereo not given) | -7.85% (inactive)
76 | COc1ccc(CNC(=O)COc2cccnc2[N+](=O)[O-])cc1 | -7.82% (inactive)
77 | Cc1ccc(C(=O)OC2=CC(=O)CC(C)(C)C2)cc1 | -13.1% (inactive)
78 | CCCn1nnnc1NCc1ccc(CC)cc1 | 8.66% (inactive)
79 | O=C(/C=C/c1ccc(F)cc1)NC(=S)NNC(=O)c1cccnc1 | -36.2% (inactive)
80 | CNS(=O)(=O)c1ccc2c(c1)[nH]c(=S)n2C | 10% (inactive)
81 | COc1ccc(CCNC(=O)COC(=O)Cc2cc(OC)c(OC)c(OC)c2)cc1 | 0.01% (inactive)
82 | CCC(C)N1C(=O)S/C(=C/c2ccc(Sc3nc4ccccc4[nH]3)o2)C1=O (stereo not given) | 78.5% (active)
83 | CSc1ncccc1C(=O)Nc1nc2ccc(F)cc2s1 | 47.5% (inactive)
84 | C=CCC1(CC=C)CCCN1C(=O)c1cc(COc2ccc(-n3cncn3)cc2)on1 | 106% (active)
85 | O=C(c1ccco1)N1CCN(CC(=O)N(C2CCCCC2)C2CCS(=O)(=O)C2)CC1 (stereo not given) | -15.5% (inactive)
86 | O=C(/C=C/c1ccc([N+](=O)[O-])o1)NNC(=O)c1ccc(F)cc1 | 101% (active)
87 | CS(=O)(=O)N1CCN=C1SCc1ccc(F)cc1 | -6.15% (inactive)
88 | Cc1ccc(S(=O)(=O)NCc2nc3ccccc3c(=O)n2N)cc1 | 22.2% (inactive)
89 | CC[C@]1(c2ccccc2OC)C(=O)N(C(=O)OC)N1C(=O)OC | 14.9% (inactive)
90 | CC(C)n1c(-c2ccncc2)n[nH]c1=S | -6.98% (inactive)
